GLP1R cytotox – cytotoxic in the GLP-1 receptor inverse agonist counter-screen; hit rate 0.13% among 410,000; Potency, µM (doses to about 38.3 µM), usual class: inhibitors; HEK293 cAMP-luciferase reporter cells, luminescence, 24 h;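 further: loss of luciferase light is scored as toxicity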
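MLSMR compounds, 24 hr on cells at 37 deg C/5% CO2; luminescence after luciferase reagent (12 min RT). Inhibition counted as the undesired cytotoxic outcome.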
GLP-1R agonist – activates the human GLP-1 receptor. P43220. HEK293 GLP-1R CRE-luciferase, luminescence, 4-6 h; cells express a hypersensitive GLP-1R form. Potency, µM (top dose mostly 45.6 µM), actives largely listed as activators. hit rate 0.007% among 380,000. AID 624172
ClpP mod – qHTS Assay for Activators of ClpP | hit rate 1.9% among 340,000 | AID 651965, 2013 | ATP-dependent Clp protease proteolytic subunit (Bacillus subtilis (strain 168)), P80244 | Potency, µM (top dose mostly 57.5 µM) | purified B. subtilis ClpP, FRET peptide cleavage, 20 min; active means well fitted falling curve with a large enough effect; inconclusive means small, poorly fitted or top-dose-only effect; inactive means no such curve, though single readings can be large or run the other way; further: the source files actives as falling curves though it sought activators and does not explain the sign; nearly all actives have a fitted effect of over 65% in size
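Buffer: 100 mM Tris/HCl pH8, 100 mM KCl, 0.05% low protease BSA, 2.5% glycerol, 0.01% Tween-20. ClpP 10 microg/mL final; 20 min RT; delta FRET normalized to ADEP and DMSO controls.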
GLP1R inv ag – inverse agonists of human GLP-1 receptor; HEK293 GLP-1R CRE-luciferase, luminescence, 24 h; GLP-1R form is constitutively active; AID 624417; Potency, µM (highest dose often 38.3 µM), actives largely listed as inhibitors; P43220; hit rate 1.6% among 410,000; further: nearly all actives have a fitted effect of over 55% in size
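qHTS in 1536-well format: reporter HEK293 cells expressing constitutive GLP-1R activity in DMEM + 10% Nu serum, 24 hr with compounds at 37 deg C, luminescence read after 12 min with detection reagent.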
A number is an active result; - = inactive; ? = inconclusive; . = not tested or not shown; [ ] = dose if it differs, or a comment. A selection: hits, their analogues and other compounds. The true share with any hit is near 3.2%. Unless noted, the call rests on the fitted dose curve; in most records, active means well fitted curve in the direction sought with a large enough effect; inconclusive means small, poorly fitted or top-dose-only effect, or another doubt; inactive means no such curve, though single readings can be large; an effect the other way counts as inactive or inconclusive.

SMILES	GLP1R cytotox	GLP-1R agonist	ClpP mod	GLP1R inv ag
O=C(Nc1cccc(S(=O)(=O)N2CCCCCC2)c1)c1cncc(Br)c1	-	-	-	?
N#Cc1nc(-c2cccc3ccccc23)oc1NCCN1CCOCC1	-	-	6.31µM	-
CCNC(=S)Nc1ccc(N(c2ccccc2)C(C)C)cc1	-	-	-	?
Cc1c(-c2nsc(NC(=O)c3cccs3)n2)nnn1-c1ccc(Cl)cc1	-	.	-	-
O=c1oc2ccccc2cc1-c1nc2ccccc2o1	-	-	-	-
COc1cccc(C2C(C#N)=C(N)OC3=C2C(=O)CC(c2ccco2)C3)c1OCc1ccc(F)cc1 (stereo not drawn)	-	-	-	?
Cc1ccc(-n2ncc3c2CC(C)(C)CC3NC(=O)CCN2CCCO2)cc1 (stereo not drawn)	-	-	-	-
Clc1ccc(-c2csc3ncnc(NCCN4CCOCC4)c23)cc1	-	-	-	3.16µM
CC(C)(C)c1ccc(CN(Cc2ccco2)c2cnc(S(C)(=O)=O)nc2C(=O)Nc2ccc(F)cc2)cc1	-	.	-	?
CS(=O)(=O)c1ccccc1-c1nnc(-c2ccc(Cl)cc2)o1	-	-	.	-
Cc1cc(-c2cc(-c3ccccc3)on2)nc(NC2CCCC2)n1	-	-	-	?
Cc1ccc(CN2C(=O)CSC2c2ccccc2F)cc1 (stereo not drawn)	-	-	-	10µM
COc1ccccc1N1CCN(c2ccc(=O)n(CC(=O)O)n2)CC1	-	-	-	-
COc1ccccc1C(c1nnnn1CCc1ccccc1)N1CCCCCC1 (stereo not drawn)	-	-	-	11µM
COc1ccc(CNc2nc3nc(C)cc(C)n3n2)cc1OC	-	-	-	-
CN1/C(=C\C(=O)Nc2cccc(Cl)c2)C(C)(C)c2ccccc21	?	-	.	5.01µM
Cc1oc(C(C)(C)C)cc1C(=O)NC1CCN(Cc2ccccc2)CC1	-	-	-	12.6µM
COC(=O)c1ccc(-c2ccc(CNCC(O)c3ccccc3)o2)cc1 (stereo not drawn)	-	-	16µM	-
CC(=O)c1ccc(N2CCc3ccccc3C2)c([N+](=O)[O-])c1	-	-	-	3.2µM
CCn1c(C)c(C)c2cc(C(=O)N3CCc4ccccc4C3)ccc21	-	-	-	8.9µM
COCc1cc(C)nc(N2CCN(Cc3ccccc3)CC2)c1C#N	-	-	-	-
CCc1ccc(C=O)cc1	.	.	-	.
N#CC1=C(N)OC2=C(C(=O)CC(c3ccco3)C2)C1c1ccc(OCc2c(F)cccc2Cl)cc1 (stereo not drawn)	-	-	-	10µM
COc1cc(NC(=O)c2cc(Cl)ccc2Cl)ccc1-c1cc2ccccc2oc1=O	-	-	28.2µM	-
O=C(C(Cc1ccccc1)n1cccc1)N1CCN(Cc2ccccc2)CC1 (stereo not drawn)	-	-	-	?
SMILES	GLP1R cytotox	GLP-1R agonist	ClpP mod	GLP1R inv ag
Cc1ccc(CN2C(=O)CSC2c2ccc(F)cc2)cc1 (stereo not drawn)	-	-	-	?
O=C(Nc1cc(Cl)cc(Cl)c1)C(NCC1CCCO1)c1ccccc1 (stereo not drawn)	-	-	-	5µM
Cc1ccc(NC(=O)CSc2nc(-c3cccs3)cc(C(F)(F)F)n2)cc1C	-	-	-	-
Cn1c(=O)n(CCc2ccccc2)c(=O)c2c1nc1n2CCCN1CCc1ccccc1	-	-	-	2.24µM
Cc1cc(Cl)ccc1OCC(=O)N1CCC(c2nc3ccccc3s2)CC1	-	.	-	?
COc1cc(NC(=O)N2CCN(c3cc(-c4noc(C)n4)ccc3C)CC2)cc(OC)c1OC	-	-	-	-
Clc1ccccc1CSc1cc2c(nn1)-c1ccccc1CC2	-	-	-	10µM
O=C(NCc1cc(C(F)(F)F)cc(C(F)(F)F)c1)C1CC(c2ccccc2[N+](=O)[O-])=NO1 (stereo not drawn)	-	-	-	10µM
COc1cc(C2C(C(=O)c3ccc(C)o3)=C(O)C(=O)N2CCCn2ccnc2)cc(OC)c1OC (stereo not drawn)	-	-	25µM	-
CC1(C)OC(=O)C2(Cc3ccc(Cl)cc3N3CCCC32)C(=O)O1 (stereo not drawn)	.	.	-	.
C=C(C)CCC1(C)NC(=O)N(c2ccccc2)N1 (stereo not drawn)	?	-	.	10µM
O=C(C1=COCCO1)N1CCN(C(c2ccccc2)c2ccccc2)CC1	-	-	-	10µM
O=C(CCN1CCN(c2ccccc2F)CC1)Nc1ccccc1F	-	-	16µM	-
CC(=O)Nc1ccc(NC(=O)C(Cc2ccccc2)N2Cc3ccccc3C2=O)cc1 (stereo not drawn)	-	.	-	-
Cc1c(C(=O)O)oc2c3c(ccc12)OCCO3	-	-	18µM	-
C=CCN=c1scc(-c2ccccc2)n1/N=C/c1ccccn1	?	-	-	11µM
Cc1ccc(-n2nc(CO)c(C(=O)NC(C)CCCc3ccccc3)n2)cc1C (stereo not drawn)	-	.	35µM	?
CCSc1nc(-c2ccc(OC)cc2)cc(-c2ccccc2)c1C#N	-	-	28.2µM	-
CCNCc1nc2cc(Cl)ccc2c(=O)[nH]1	?	-	.	10µM
CC(C)N(C(=O)CSc1nc2ccccc2n1Cc1ccccc1F)C(C)C	-	-	-	2.2µM
CC1=C(C#N)C(c2cccnc2)C2=C(CCCC2=O)N1 (stereo not drawn)	-	-	8.9µM	-
Cc1ccc2cc(C#N)c(SCC(=O)NNC(=O)Cc3ccccc3)nc2c1	-	-	28µM	-
CC(C)(C)C1CCC2(CC1)C(C#N)=C(SCC(=O)NC1CCCCC1)NC(=O)C2C#N (stereo not drawn)	-	-	-	8.9µM
Cc1ccc(-c2nnc(Nc3ccccc3)c3ccccc23)cc1S(=O)(=O)NCC1CCCO1 (stereo not drawn)	-	-	-	-
COc1cc(/C=N/NC(N)=S)ccc1OC(=O)c1ccc(C)cc1	?	-	-	?
SMILES	GLP1R cytotox	GLP-1R agonist	ClpP mod	GLP1R inv ag
CN1CCc2c(sc3nc(SCC(N)=O)n(-c4ccccc4)c(=O)c23)C1	-	-	28µM	-
O=C(O)[C@@H]1CCCN1C(=O)COc1ccc2c3c(c(=O)oc2c1)CCC3	-	?	-	-
CC(C)CCNC(=O)c1onc(CSc2ccccc2)c1C(=O)NCCC(C)C	-	-	-	4µM
C=CS(=O)(=O)N(Cc1ccc(Cl)c(Cl)c1)C[C@@H](O)CO	?	-	-	6.31µM
CCC(Oc1ccccc1)C(=O)Nc1cc(-c2ccccc2F)nn1-c1ccccc1 (stereo not drawn)	-	.	-	?
O=C(Cc1ccccc1)Nc1cccc(-c2nnc(-c3ccco3)o2)c1	-	-	25µM	-

Source: PubChem BioAssay
